Records with an inconclusive call do not appear. A call without a number means that no potency is given here. The source made the active and inactive calls. The call rests on the fitted dose curve; in most records, active means well fitted inhibition curve with a large enough effect; inconclusive means small, poorly fitted or top-dose-only effect; inactive means no such curve, though single readings can be large or run the other way.

Data on 40 molecules can be found in PubChem BioAssay AID602474 (National Center for Advancing Translational Sciences (NCATS), 2012).

Luciferin 4-monooxygenase (Photinus pyralis), sequence (P08659 whole entry, looked up): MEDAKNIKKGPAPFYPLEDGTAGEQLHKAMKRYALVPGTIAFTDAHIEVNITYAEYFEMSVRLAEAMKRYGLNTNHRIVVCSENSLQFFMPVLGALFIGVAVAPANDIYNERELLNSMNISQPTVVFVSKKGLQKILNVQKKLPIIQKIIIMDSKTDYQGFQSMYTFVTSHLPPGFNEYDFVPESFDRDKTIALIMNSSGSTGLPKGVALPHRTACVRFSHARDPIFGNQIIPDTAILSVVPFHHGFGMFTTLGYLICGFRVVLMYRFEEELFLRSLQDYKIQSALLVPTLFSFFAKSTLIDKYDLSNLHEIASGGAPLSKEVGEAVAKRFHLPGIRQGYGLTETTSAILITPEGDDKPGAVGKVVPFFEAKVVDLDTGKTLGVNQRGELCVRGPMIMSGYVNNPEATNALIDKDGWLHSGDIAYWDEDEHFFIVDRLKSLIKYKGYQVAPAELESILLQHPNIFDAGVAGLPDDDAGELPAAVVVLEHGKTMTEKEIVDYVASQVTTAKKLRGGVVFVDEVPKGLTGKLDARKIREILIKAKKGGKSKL

This experiment addresses Luciferin 4-monooxygenase (Photinus pyralis) (UniProt P08659). Nature of the experiment: FLuc inhibitory activity for the follow-up compounds in a biochemical assay with a commercial detection reagent - BriteliteTM Plus (PerkinElmer). Conditions: purified FLuc, Britelite Plus luminescence; series mostly up to 38.3 µM. The text has this: NCGC Assay Overview: Firefly (Photinus pyralis) luciferase is one of the most commonly used transcriptional reporters. It is considered one of the more dynamically responsive reporters - that is, responsive to changes in reporter transcription - as it requires no post-translational modifications and is enzymatically active directly after protein synthesis (Wood, 1998). With no endogenous expression in mammalian cells and without the requirement of external excitation, it offers very little background signal, thus generally providing excellent signal to background for most assays. Previous profiling work to determine the prevalence of compounds that affect FLuc enzymatic activity (PubChem AID 411) identified that ~3% of the MLSMR library (then at ~72K) inhibited FLuc (Auld et al., 2008). […] Of the compounds identified in this profile that inhibited FLuc, 151 compounds were selected for further analysis, in an effort to better understand their mode of inhibiting FLuc. The assay described here was to determine the activity of the compounds in a FLuc assay that used a commercial formulation of detection reagent (BriteliteTM Plus; PerkinElmer).
NCGC Assay Protocol Summary: Reagents: Britelite Plus detection reagent; 50mM Tris acetate, pH 7.5; 10nM P. pyralis luciferase (Sigma #L9506) Control compounds used were two known firefly luciferase inhibitors (3-(5-(3-chlorophenyl)-1,2,4-oxadiazol-3-yl)benzoic acid and 5-(2-fluorophenyl)-3-phenyl-1,2,4-oxadiazole), and DMSO. Assay Summary: Three microliters of buffer containing firefly luciferase (final concentrations: 50mM Tris acetate, 10nM P. pyralis luciferase) are dispensed into each well of a Greiner white, solid-bottom 1536-well format plate using a flying reagent dispenser (FRD). These assay plates were then treated with 23nL of compound or DMSO using a Kalypsys pin tool, which allows for delivery of a 12-point intraplate titration of each compound to the assay plate (quantitative HTS), with final compound concentrations ranging from approximately ~38uM to 0.2nM. Three microliters of 2X Britelite Plus detection reagent was then delivered by FRD to each well. Luciferase activity was then measured using a ViewLux CCD imager (PerkinElmer), with an average exposure time of 2-30 seconds (2X binning, medium/high gain).
Consider `Nc1ccc(-c2nc3cc(N)ccc3s2)cc1`, for which the Potency was 4000 nM (active).
As to `Nc1cccc(-c2nc3ccc(N)cc3s2)c1`, the Potency is 798 nM (active).
With `COc1cccc(-c2nc3ccccc3s2)c1`, the Potency was 5650 nM (active).
Turning to `Cc1ccc2sc(-c3ccc(NC(=O)c4cc(-n5cnnc5)ccc4Cl)cc3)nc2c1`, the Potency result is “inactive”.
Turning to `O=C(O)c1ccc(NC(=O)c2ccccc2NC(=O)c2ccccc2Br)cc1`, the Potency result is “inactive”.
Next, `O=C(Cc1ccc(Cl)cc1)Nc1cccc(C(=O)Nc2ccccc2C(=O)O)c1`: “inactive”.
For the molecule `CC(=O)Nc1cccc(C(=O)Nc2ccccc2C(=O)O)c1`, the Potency entry was “inactive”.
In the case of `CC(=O)Nc1cccc(-c2nc3ccccc3s2)c1C`, the Potency result is “inactive”.
`COc1ccc(NS(=O)(=O)c2cccc(C(=O)Nc3ccccc3C(=O)O)c2)cc1`: the Potency entry was “inactive”.
As to `Nc1ccc2nc(-c3ccc(O)cc3)sc2c1`, the Potency is 1130 nM (active).
Regarding `Cc1ccc(C(=O)Nc2cccc(C(=O)O)c2)cc1S(=O)(=O)N1CCCCC1`, the Potency was 2830 nM (active).
Regarding `COc1ccc(C(=O)Nc2ccccc2C(=O)N/N=C/c2ccc(O)c(OC)c2)cc1`, the Potency was 2 nM (active).
Regarding `CC(C)(C)NC(=O)c1ccccc1-c1nc2ccccc2s1`, the Potency entry was “inactive”.
As for `Cc1ccc2nc(-c3ccc(NC(=O)CN4CCN(C(=O)c5ccco5)CC4)cc3)sc2c1`, the Potency was 798 nM (active).
Turning to `COc1ccc(C(=O)Nc2ccccc2C(=O)Nc2ccccc2C(=O)O)cc1`, the Potency was 11300 nM (active).
For the molecule `O=C(Nc1ccccc1C(=O)O)c1cc(S(=O)(=O)NCc2ccccc2)ccc1Cl`, the Potency entry is “inactive”.
Turning to `COc1ccc2nc(NC(=O)C3CCN(S(=O)(=O)c4cccs4)CC3)sc2c1`, the Potency result is “inactive”.
In the case of `CC(C)C(=O)Nc1cccc(C(=O)Nc2ccccc2C(=O)O)c1`, the Potency is 17900 nM (active).
Next, `O=C(O)c1ccc(NC(=O)c2cc(S(=O)(=O)N3CCCCC3)c(Cl)cc2Cl)cc1`: “inactive”.
In the case of `COc1ccc2nc(NC(=O)c3ccc(NS(=O)(=O)c4cccs4)cc3)sc2c1`, the Potency entry was “inactive”.
Next, `O=C(COC(=O)c1ccccc1[N+](=O)[O-])c1ccc2c(c1)OCO2`: 17.9 nM (active); `O=C(Nc1ccccc1C(=O)O)c1ccccc1`: “inactive”.
Consider `NC(=O)Cc1ccc2sc(-c3ccccc3)nc2c1`, for which the Potency was 6340 nM (active).
As for `Cc1cccc(C(=O)Nc2ccc(-c3nc4ccccc4s3)cc2Cl)c1`, the Potency entry is “inactive”.
The figure for `Nc1ccccc1C(=O)Nc1cccc(C(=O)O)c1` is 12600 nM (active); for `O=C(Nc1ccccc1C(=O)O)c1cccc(S(=O)(=O)Nc2ccc(Br)cc2)c1` it is “inactive”; for `O=C(O)c1ccccc1NC(=O)c1ccccc1Nc1ccccc1` it is “inactive”.
For `CN=c1scc(-c2ccccc2F)n1/N=C/c1ccc[nH]1`, the Potency is 79.8 nM (active).
For the molecule `Cc1ccccc1C(=O)Nc1cccc(C(=O)Nc2ccccc2C(=O)O)c1`, the Potency result is “inactive”.
On to `O=C(O)c1ccc(NC(=O)c2ccccc2NC(=O)c2ccccc2Cl)cc1`, for which the Potency entry was “inactive”.
Turning to `O=C(O)c1cccc(NC(=O)c2ccccc2NC(=O)c2ccccc2F)c1`, the Potency result was “inactive”.
`CN(C)S(=O)(=O)c1ccc(C(=O)Nc2ccccc2C(=O)O)cc1`: the Potency result was “inactive”.
With `COc1ccc2nc(NC(=O)c3nc(S(=O)(=O)Cc4ccc(C)cc4)ncc3Cl)sc2c1`, the Potency entry is “inactive”.
The entry for `COc1ccc(C(=O)Nc2cccc(C(=O)O)c2)cc1S(=O)(=O)N1CCCC1` is “inactive”; for `COc1ccc(C(=O)Nc2nc3ccc(OC)cc3s2)cc1` it is “inactive”.
Consider `Cc1ccc2nc(-c3ccc(N)cc3)sc2c1`, for which the Potency is 895 nM (active).
Take `O=C(Nc1ccccc1C(=O)O)c1ccc(NC(=O)C2CC2)cc1`: the Potency was 4490 nM (active).
As for `COc1ccc(-c2nc3ccccc3s2)cc1O`, the Potency is 711 nM (active).
`COc1ccc2nc(NC(=O)C3CCN(S(=O)(=O)c4cccnc4)CC3)sc2c1`: the Potency result is “inactive”.
Next, `COc1cc(OC)cc(C(=O)Nc2ccccc2-c2nc3ccccc3s2)c1`: “inactive”.
